Measurements: PubChem BioAssay (Tox21)
A number with no mark means an inactive call. Results filed as inconclusive are left out. A call without a number means that no potency is given here. Activity calls are given as the source filed them. Unless noted, the call rests on the fitted dose curve; in most records, active means well fitted curve in the direction sought with a large enough effect in the repeat runs; inconclusive means weak or mixed curves; inactive means no such curve, though single readings can be large; an effect the other way counts as inactive or inconclusive.

Experiments:
[1] = qHTS assay for small molecules that induce genotoxicity in human embryonic kidney cells expressing luciferase-tagged ATAD5 (AID 651632); further: nearly all actives have a fitted effect of over 15% in size; further: potency means the concentration at half of the fitted maximal effect
Method in brief: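 Concentration-response screen for ATAD5 upregulation in HEK293T luciferase reporter cells; 16 hr treatment at 37C, then luminescence after 30 min with Amplite at room temperature.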

[2] = qHTS assay for small molecule agonists of the p53 signaling pathway - cell viability (AID 651633; calls by dose curve;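 further: p53RE-bla HCT reporter cells with a stable beta-lactamase p53 reporter; series mostly up to about 83 µM; nearly all actives have a fitted effect of over 30% in size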)
Method in brief: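 p53RE-bla cells were treated with compound for 16 hours at 37 C. Cytotoxicity was then measured as CellTiter-Glo luminescence after 30 min at room temperature.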

[3] = qHTS assay for small molecules that induce genotoxicity in human embryonic kidney cells expressing luciferase-tagged ATAD5 - cell viability (AID 651634; calls by dose curve; further: nearly all actives have a fitted effect of over 25% in size)
Method in brief: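 15.5 hr compound or vehicle exposure of HEK293T cells expressing luciferase-tagged ATAD5 at 37C; live-cell protease activity is read by fluorescence after 30 min of CellTiter-Fluor.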

[4] = qHTS assay for small molecule disruptors of the mitochondrial membrane potential - cell viability (AID 720634; calls by dose curve;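 further: human HepG2 liver cancer cells; series mostly up to about 83 µM; nearly all actives have a fitted effect of over 20% in size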)
Method in brief: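 In this qHTS format, HepG2 cells plated overnight were pinned with compound, incubated 1 hr, and assayed for ATP luminescence with CellTiter-Glo after m-MPI dye addition.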

[5] = qHTS assay for small molecule disruptors of the mitochondrial membrane potential (AID 720635)
Method in brief: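 HepG2 cells exposed to compound 1 hr at 37C, then Mito-MPS dye 30 min. Ratio read of aggregate (540/590 nm) versus monomer (490/535 nm) fluorescence.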

[6] = qHTS assay to test for compound auto fluorescence at 590 nm (red) in HepG2 cells (AID 720674)
Method in brief: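 HepG2 cells, 2,000 per well in MEM with 10% FBS, attached overnight at 37 C, then got 23 nL compound or DMSO. After 1 hr at 37 C, 5% CO2, red fluorescence was read at 540/590 nm against Rose Bengal sodium as reference.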

[7] = qHTS assay to test for compound auto fluorescence at 535 nm (green) in HepG2 cells (AID 720675)
[8] = qHTS assay to test for compound auto fluorescence at 460 nm (blue) in HEK293 cells (AID 720678)
Method in brief: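 HEK293 cells (2,000 per well, medium with 10% dialyzed FBS) attached for 4-5 hr at 37C, then received compound and stood overnight at 37C, 5% CO2. Blue fluorescence was read at Ex/Em 405/460 nm and expressed relative to triamterene.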

[9] = qHTS assay to test for compound auto fluorescence at 590 nm (red) in HEK293 cells (AID 720679)
Method in brief: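 HEK293 cells (2,000/well, medium with 10% dialyzed FBS) attached for 4-5 hr at 37C, received 23 nL compound and were incubated overnight at 37C, 5% CO2. Red fluorescence was then read at 540/590nm Ex/Em, referenced to Rose Bengal sodium.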

[10] = qHTS assay to test for compound auto fluorescence at 535 nm (green) in HEK293 cells (AID 720680)
[11] = qHTS assay to test for compound auto fluorescence at 460 nm (blue) in HEK293 cell free culture (AID 720681)
Method in brief: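 Compounds were added to cell-free DMEM with 10% FBS and fluorescence read directly. The blue channel used 405 nm excitation and 460 nm emission, with triamterene as the reference fluorophore.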

[12] = qHTS assay to test for compound auto fluorescence at 535 nm (green) in HEK293 cell free culture (AID 720682)
Method in brief: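 Fluorescein serves as the green reference fluorophore; each compound's intrinsic emission at 535 nm (excitation 485 nm) is reported as an equivalent amount of that dye, measured in serum-containing DMEM without cells.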

[13] = qHTS assay to test for compound auto fluorescence at 590 nm (red) in HEK293 cell free culture (AID 720683)
Method in brief: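 Cell-free wells of DMEM with 10% FBS received compound, and intrinsic fluorescence was read at excitation/emission 540/590 nm. Values expressed as equivalence to Rose Bengal sodium.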

[14] = qHTS assay to test for compound auto fluorescence at 590 nm (red) in HepG2 cell free culture (AID 720684)
Method in brief: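 Auto fluorescence equivalency versus Rose Bengal sodium, red channel Ex/Em 540/590 nm; compounds in cell-free MEM/10% FBS; DMSO vehicle control.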

[15] = qHTS assay to test for compound auto fluorescence at 460 nm (blue) in HepG2 cell free culture (AID 720685)
Method in brief: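 Cell-free plates of MEM plus 10% FBS received 23 nL compound or DMSO vehicle; blue-channel (405/460 nm) intensity scored against triamterene as reference fluorophore.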

[16] = qHTS assay to test for compound auto fluorescence at 535 nm (green) in HepG2 cell free culture (AID 720686)
[17] = qHTS assay to test for compound auto fluorescence at 460 nm (blue) in HepG2 cells (AID 720687)
Method in brief: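 HepG2 cells in MEM with 10% FBS, attached overnight at 37 C, were exposed to compound or DMSO for 1 hr at 37 C, 5% CO2. Blue fluorescence was read at 405/460 nm, with triamterene as reference fluorophore.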

[18] = target: Glucocorticoid receptor (Homo sapiens) (UniProt P04150); assay: qHTS assay to identify small molecule agonists of the glucocorticoid receptor (GR) signaling pathway (AID 720691; active means well fitted activation curve with a large enough effect in the signal ratio in the repeat runs, not every such curve was filed as active; the % refers to the signal ratio)
Chain of Glucocorticoid receptor (Homo sapiens) (P04150 whole entry, looked up): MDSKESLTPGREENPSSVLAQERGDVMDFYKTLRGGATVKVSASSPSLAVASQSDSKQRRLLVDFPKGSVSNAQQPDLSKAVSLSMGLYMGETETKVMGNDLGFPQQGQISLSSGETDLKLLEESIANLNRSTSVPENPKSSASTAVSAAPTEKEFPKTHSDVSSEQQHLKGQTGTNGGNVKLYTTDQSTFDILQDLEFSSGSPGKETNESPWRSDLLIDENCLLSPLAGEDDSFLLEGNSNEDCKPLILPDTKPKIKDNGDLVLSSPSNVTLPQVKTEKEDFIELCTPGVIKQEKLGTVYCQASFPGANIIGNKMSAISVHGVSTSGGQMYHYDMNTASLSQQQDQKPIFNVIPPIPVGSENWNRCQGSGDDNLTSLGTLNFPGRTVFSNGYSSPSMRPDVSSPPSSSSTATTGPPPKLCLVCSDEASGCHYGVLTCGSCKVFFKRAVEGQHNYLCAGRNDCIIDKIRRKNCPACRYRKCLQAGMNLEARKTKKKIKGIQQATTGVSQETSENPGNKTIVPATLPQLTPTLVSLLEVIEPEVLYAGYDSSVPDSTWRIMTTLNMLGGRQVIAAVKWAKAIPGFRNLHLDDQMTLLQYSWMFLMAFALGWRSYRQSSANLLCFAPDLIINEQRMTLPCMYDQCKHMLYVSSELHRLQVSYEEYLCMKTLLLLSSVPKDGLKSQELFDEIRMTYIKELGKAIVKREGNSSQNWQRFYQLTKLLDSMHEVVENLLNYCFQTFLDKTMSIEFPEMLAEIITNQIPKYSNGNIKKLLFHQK
Method in brief: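 Measures GR pathway activation through a GRE-beta-lactamase reporter stably integrated in HeLa cells, with 18 h compound treatment at 37 C and fluorescence detection using a FRET substrate.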

[19] = target: Glucocorticoid receptor (Homo sapiens) (UniProt P04150); assay: qHTS assay to identify small molecule antagonists of the glucocorticoid receptor (GR) signaling pathway (AID 720692; active means well fitted inhibition curve with a large enough effect in the signal ratio in the repeat runs, not every such curve was filed as active; the % refers to the signal ratio)
Method in brief: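 Tox21 10K library screened in concentration-response for blockade of dexamethasone (5 nM final)-induced GRE-bla reporter activity in HeLa cells; 18 h treatment, fluorescence read.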

C[C@@H]1CN(c2c(F)c(F)c3c(=O)c(C(=O)O)cn(C4CC4)c3c2F)C[C@H](C)N1
Potency [1]: inactive
Potency [2]: inactive
Potency [3]: inactive
Potency [4]: inactive
Potency [5]: inactive
outcome [6]: inactive
outcome [7]: inactive
outcome [8]: inactive
outcome [9]: inactive
outcome [10]: inactive
outcome [11]: inactive
outcome [12]: inactive
outcome [13]: inactive
outcome [14]: inactive
outcome [15]: inactive
outcome [16]: inactive
outcome [17]: inactive
Potency [18]: inactive
Potency [19]: inactive

CCOC(=O)CS
Potency [1]: inactive
Potency [2]: inactive
Potency [3]: inactive
Potency [4]: inactive
outcome [6]: inactive
outcome [7]: inactive
outcome [8]: inactive
outcome [9]: inactive
outcome [10]: inactive
outcome [11]: inactive
outcome [12]: inactive
outcome [13]: inactive
outcome [14]: inactive
outcome [15]: inactive
outcome [16]: inactive
outcome [17]: inactive
Potency [18]: inactive
Potency [19]: inactive

CC1=C2[C@H](/C=C(\C)C(=O)O)CC[C@@H](C)[C@H]2CC1
Potency [1]: inactive
Potency [2]: inactive
Potency [3]: inactive
Potency [4]: inactive
outcome [6]: inactive
outcome [7]: inactive
outcome [8]: inactive
outcome [9]: inactive
outcome [11]: inactive
outcome [12]: inactive
outcome [13]: inactive
outcome [14]: inactive
outcome [15]: inactive
outcome [16]: inactive
outcome [17]: inactive
Potency [19]: inactive

O=C(O)CN(CCN(CC(=O)O)CC(=O)O)CCN(CC(=O)O)CC(=O)O
Potency [1]: 26.6 µM (active)
Potency [2]: inactive
Potency [3]: inactive
Potency [4]: inactive
Potency [5]: inactive
outcome [6]: inactive
outcome [7]: inactive
outcome [8]: inactive
outcome [9]: inactive
outcome [10]: inactive
outcome [11]: inactive
outcome [12]: inactive
outcome [13]: inactive
outcome [14]: inactive
outcome [15]: inactive
outcome [16]: inactive
outcome [17]: inactive
Potency [18]: inactive

CCCCN1C[C@H](O)[C@@H](O)[C@H](O)[C@H]1CO
Potency [1]: inactive
Potency [2]: inactive
Potency [3]: inactive
Potency [4]: inactive
outcome [6]: inactive
outcome [7]: inactive
outcome [8]: inactive
outcome [9]: inactive
outcome [11]: inactive
outcome [12]: inactive
outcome [13]: inactive
outcome [14]: inactive
outcome [15]: inactive
outcome [16]: inactive
outcome [17]: inactive
Potency [18]: inactive
Potency [19]: inactive

CN1CCN(C2=Nc3ccccc3Oc3ccc(Cl)cc32)CC1
Potency [1]: inactive
Potency [2]: inactive
Potency [3]: inactive
Potency [4]: inactive
fluorescence, relative to Rose Bengal [6]: 0.128% [at 18.6 µM]
fluorescence, % of fluorescein control [7]: -0.116% [at 18.6 µM]
fluorescence, % of triamterene [8]: 0.0075% [at 18.6 µM]
fluorescence, % of fluorescent control [9]: 0.151% [at 18.6 µM]
fluorescence, % of fluorescein [10]: 0.0654% [at 18.6 µM]
fluorescence, % of fluorescent control [11]: 0.0139% [at 18.6 µM]
activity change [12]: -0.0046% [at 18.6 µM]
fluorescence, % of fluorescent control [13]: 0.0885% [at 18.6 µM]
fluorescence, % of Rose Bengal [14]: -0.256% [at 18.6 µM]
fluorescence, % of fluorescent control [15]: -0.0109% [at 18.6 µM]
fluorescence, % of fluorescein control [16]: 0.0479% [at 18.6 µM]
fluorescence, % of fluorescent control [17]: 0.0039% [at 18.6 µM]
Potency [18]: inactive

CCCNC(C)(C)COC(=O)c1ccccc1
Potency [1]: inactive
Potency [2]: inactive
Potency [3]: inactive
Potency [4]: inactive
Potency [5]: inactive
outcome [6]: inactive
outcome [7]: inactive
outcome [8]: inactive
outcome [9]: inactive
outcome [10]: inactive
outcome [11]: inactive
outcome [12]: inactive
outcome [13]: inactive
outcome [14]: inactive
outcome [15]: inactive
outcome [16]: inactive
outcome [17]: inactive
Potency [18]: inactive
Potency [19]: inactive

CCC/C=C/CO
Potency [1]: inactive
Potency [2]: inactive
Potency [3]: inactive
Potency [4]: inactive
outcome [6]: inactive
outcome [7]: inactive
outcome [8]: inactive
outcome [9]: inactive
outcome [10]: inactive
outcome [11]: inactive
outcome [12]: inactive
outcome [13]: inactive
outcome [14]: inactive
outcome [16]: inactive
outcome [17]: inactive
Potency [18]: inactive

CC(C)C[C@H](NC(=O)OCC1c2ccccc2-c2ccccc21)C(=O)O
Potency [1]: 12.2 µM (active)
Potency [2]: inactive
Potency [3]: inactive
Potency [4]: inactive
outcome [6]: inactive
outcome [7]: inactive
outcome [8]: inactive
outcome [9]: inactive
outcome [10]: inactive
outcome [11]: inactive
outcome [12]: inactive
outcome [13]: inactive
outcome [14]: inactive
outcome [15]: inactive
outcome [16]: inactive
outcome [17]: inactive
Potency [19]: inactive

CC1(C)C(=O)N(Cl)C(=O)N1Br
Potency [1]: inactive
Potency [2]: inactive
Potency [3]: inactive
Potency [4]: inactive
outcome [6]: inactive
outcome [7]: inactive
outcome [8]: inactive
outcome [9]: inactive
outcome [10]: inactive
outcome [11]: inactive
outcome [12]: inactive
outcome [13]: inactive
outcome [14]: inactive
outcome [15]: inactive
outcome [16]: inactive
outcome [17]: inactive
Potency [18]: inactive
Potency [19]: inactive

Cn1cnc2c(F)c(Nc3ccc(Br)cc3Cl)c(C(=O)NOCCO)cc21
Potency [1]: inactive
Potency [2]: inactive
Potency [3]: inactive
Potency [4]: inactive
outcome [6]: inactive
outcome [7]: inactive
outcome [8]: inactive
outcome [9]: inactive
outcome [10]: inactive
outcome [11]: inactive
outcome [12]: inactive
outcome [13]: inactive
outcome [14]: inactive
outcome [15]: inactive
outcome [16]: inactive
outcome [17]: inactive
Potency [18]: inactive

CCN(CCCc1ccccc1)CCCc1ccccc1
Potency [1]: inactive
Potency [2]: inactive
Potency [3]: inactive
Potency [4]: inactive
fluorescence, relative to Rose Bengal [6]: 0.32% [at 18.6 µM]
fluorescence, % of fluorescein control [7]: -0.0397% [at 18.6 µM]
fluorescence, % of triamterene [8]: 0.0775% [at 18.6 µM]
fluorescence, % of fluorescent control [9]: -0.195% [at 18.6 µM]
fluorescence, % of fluorescein [10]: 0.159% [at 18.6 µM]
fluorescence, % of fluorescent control [11]: -0.0197% [at 18.6 µM]
activity change [12]: 0.0298% [at 18.6 µM]
fluorescence, % of fluorescent control [13]: 0.107% [at 18.6 µM]
fluorescence, % of Rose Bengal [14]: -0.137% [at 18.6 µM]
fluorescence, % of fluorescent control [15]: 0.009% [at 18.6 µM]
fluorescence, % of fluorescein control [16]: 0.0299% [at 18.6 µM]
fluorescence, % of fluorescent control [17]: -0.0033% [at 18.6 µM]

Cc1ccc([N+](=O)[O-])c(N)c1
Potency [1]: inactive
Potency [3]: inactive
Potency [4]: inactive
Potency [5]: inactive
outcome [6]: inactive
outcome [7]: inactive
outcome [8]: inactive
outcome [9]: inactive
outcome [10]: inactive
outcome [11]: inactive
outcome [12]: inactive
outcome [13]: inactive
outcome [14]: inactive
outcome [15]: inactive
outcome [16]: inactive
outcome [17]: inactive
Potency [18]: inactive

CCCCC(CC)COC(=O)COc1cc(Cl)c(Cl)cc1Cl (configuration not stated)
Potency [1]: inactive
Potency [2]: inactive
Potency [3]: inactive
Potency [4]: inactive
outcome [6]: inactive
outcome [7]: inactive
outcome [8]: inactive
outcome [9]: inactive
outcome [10]: inactive
outcome [11]: inactive
outcome [12]: inactive
outcome [13]: inactive
outcome [14]: inactive
outcome [15]: inactive
outcome [16]: inactive
outcome [17]: inactive
Potency [18]: inactive
Potency [19]: inactive

CCOc1ccc(NS(=O)(=O)c2ccc(N)cc2)nn1
Potency [1]: inactive
Potency [2]: inactive
Potency [3]: inactive
Potency [4]: inactive
Potency [5]: inactive
outcome [6]: inactive
outcome [7]: inactive
outcome [8]: inactive
outcome [9]: inactive
outcome [10]: inactive
outcome [11]: inactive
outcome [12]: inactive
outcome [13]: inactive
outcome [14]: inactive
outcome [15]: inactive
outcome [16]: inactive
outcome [17]: inactive
Potency [18]: inactive
Potency [19]: inactive
